These results are taken from publication PMC7862700, “An all-to-all approach to the identification of sequence-specific readers for epigenetic DNA modifications on cytosine”.

Common to all, as to assay: DAPPL (digital affinity profiling via proximity ligation, sequencing); 10 mM Tris-HCl pH 7.5, 50 mM NaCl, 1 mM DTT, 4% glycerol, room temperature, 30 min; GST-TFs on glutathione beads, 16-mer random dsDNA library, 0.1% formaldehyde crosslink after washing; high values mean tight binding
What all share (conditions): protein: recombinant; tags: N-terminal GST; dsDNA, one strand shown

The target in test [1] is T1, ELK4 (Homo sapiens, UniProt P28324-2 1-405).
T1 sequence: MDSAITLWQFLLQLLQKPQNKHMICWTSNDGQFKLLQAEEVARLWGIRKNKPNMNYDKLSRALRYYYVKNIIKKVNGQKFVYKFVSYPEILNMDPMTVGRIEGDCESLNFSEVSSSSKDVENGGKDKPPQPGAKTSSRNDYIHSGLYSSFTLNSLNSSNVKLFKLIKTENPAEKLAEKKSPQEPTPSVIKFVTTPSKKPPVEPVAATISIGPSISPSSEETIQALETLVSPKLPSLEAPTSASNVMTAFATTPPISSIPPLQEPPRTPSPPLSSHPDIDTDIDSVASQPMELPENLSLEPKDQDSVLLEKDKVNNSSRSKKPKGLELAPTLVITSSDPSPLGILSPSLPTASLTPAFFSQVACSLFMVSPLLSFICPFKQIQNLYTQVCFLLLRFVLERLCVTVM
In short, it runs like this:
(§1)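 A tag-only sample was pooled with DNA-barcoded human transcription factors that had been expressed in yeast as GST fusions and captured on glutathione beads. The pools were incubated for 30 min at room temperature with 200 nmole of a random double-stranded 16-mer DNA library in Tris/NaCl/DTT/glycerol buffer, then washed, crosslinked with 0.1% formaldehyde, proximity-ligated (BsaI/T4 ligase, 1 h, 37 °C), PCR-amplified and sequenced on an Illumina NextSeq500. Binding signal is each hexamer's read frequency for a factor divided by its frequency for the tag-only sample.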

The target of test [2] is T2, ELF3 (Homo sapiens, UniProt P78545 1-371).
T2 sequence: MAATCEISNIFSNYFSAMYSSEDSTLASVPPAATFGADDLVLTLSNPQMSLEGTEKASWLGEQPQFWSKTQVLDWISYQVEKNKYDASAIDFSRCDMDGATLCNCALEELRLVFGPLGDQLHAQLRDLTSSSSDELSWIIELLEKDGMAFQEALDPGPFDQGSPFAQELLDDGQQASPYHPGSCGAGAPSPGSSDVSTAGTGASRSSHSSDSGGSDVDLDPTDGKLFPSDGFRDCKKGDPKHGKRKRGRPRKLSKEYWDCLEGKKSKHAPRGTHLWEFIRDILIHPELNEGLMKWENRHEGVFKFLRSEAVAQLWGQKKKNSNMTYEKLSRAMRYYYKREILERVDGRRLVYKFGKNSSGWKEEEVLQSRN
In short, it runs like this:
as §1

The target of test [3] is ETV1 (Homo sapiens, UniProt P50549 1-477). A digest of the protocol:
as §1

The target in test [4] is T3, ERF (Homo sapiens, UniProt P50548 1-548).
T3 sequence: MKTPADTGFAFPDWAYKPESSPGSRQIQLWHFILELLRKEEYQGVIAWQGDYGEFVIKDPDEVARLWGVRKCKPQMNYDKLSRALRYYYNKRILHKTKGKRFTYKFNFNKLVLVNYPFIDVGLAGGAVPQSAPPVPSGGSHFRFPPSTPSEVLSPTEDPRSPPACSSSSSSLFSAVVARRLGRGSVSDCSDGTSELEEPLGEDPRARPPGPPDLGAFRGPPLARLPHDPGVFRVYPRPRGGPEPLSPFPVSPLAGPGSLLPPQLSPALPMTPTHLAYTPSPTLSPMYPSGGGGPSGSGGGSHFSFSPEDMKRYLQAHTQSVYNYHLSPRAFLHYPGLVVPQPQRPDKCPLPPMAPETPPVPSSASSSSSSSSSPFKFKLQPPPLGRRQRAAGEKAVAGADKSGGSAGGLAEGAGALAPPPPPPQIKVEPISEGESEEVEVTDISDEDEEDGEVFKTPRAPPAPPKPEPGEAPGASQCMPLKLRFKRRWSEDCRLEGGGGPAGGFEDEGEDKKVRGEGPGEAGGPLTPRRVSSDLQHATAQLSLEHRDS
A digest of the protocol:
as §1

The target of test [5] is T4, ETV3L (Homo sapiens, UniProt Q6ZN32 1-361).
T4 sequence: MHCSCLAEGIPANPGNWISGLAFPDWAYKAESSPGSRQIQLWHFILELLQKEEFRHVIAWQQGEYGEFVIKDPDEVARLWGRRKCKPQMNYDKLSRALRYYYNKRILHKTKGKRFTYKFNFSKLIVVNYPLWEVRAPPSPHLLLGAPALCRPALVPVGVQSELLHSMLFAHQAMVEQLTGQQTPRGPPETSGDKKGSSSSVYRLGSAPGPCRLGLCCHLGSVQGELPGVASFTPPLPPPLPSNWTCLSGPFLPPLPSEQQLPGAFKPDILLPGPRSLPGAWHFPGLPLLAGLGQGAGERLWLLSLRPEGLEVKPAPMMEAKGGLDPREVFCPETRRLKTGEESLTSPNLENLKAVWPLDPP
In short, it runs like this: as §1

Test [6] concerns the target T5, ETS2 (Homo sapiens, UniProt P15036 1-469).
T5 sequence: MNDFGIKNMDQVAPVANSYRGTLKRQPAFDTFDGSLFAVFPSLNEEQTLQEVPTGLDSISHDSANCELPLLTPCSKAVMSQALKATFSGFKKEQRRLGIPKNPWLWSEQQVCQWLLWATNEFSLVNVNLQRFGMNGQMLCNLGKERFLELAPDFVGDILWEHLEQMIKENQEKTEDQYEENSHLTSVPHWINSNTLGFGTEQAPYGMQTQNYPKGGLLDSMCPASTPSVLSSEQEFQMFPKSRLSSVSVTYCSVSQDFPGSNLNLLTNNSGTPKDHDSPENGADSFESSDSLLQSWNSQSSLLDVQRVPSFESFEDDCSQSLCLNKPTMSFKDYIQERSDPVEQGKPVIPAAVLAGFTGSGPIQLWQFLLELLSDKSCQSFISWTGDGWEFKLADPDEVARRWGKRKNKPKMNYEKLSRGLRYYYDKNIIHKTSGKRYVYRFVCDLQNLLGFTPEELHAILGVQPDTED
A digest of the protocol: as §1

Test [7] addresses T6, SPDEF (Homo sapiens, UniProt O95238 1-335).
T6 sequence: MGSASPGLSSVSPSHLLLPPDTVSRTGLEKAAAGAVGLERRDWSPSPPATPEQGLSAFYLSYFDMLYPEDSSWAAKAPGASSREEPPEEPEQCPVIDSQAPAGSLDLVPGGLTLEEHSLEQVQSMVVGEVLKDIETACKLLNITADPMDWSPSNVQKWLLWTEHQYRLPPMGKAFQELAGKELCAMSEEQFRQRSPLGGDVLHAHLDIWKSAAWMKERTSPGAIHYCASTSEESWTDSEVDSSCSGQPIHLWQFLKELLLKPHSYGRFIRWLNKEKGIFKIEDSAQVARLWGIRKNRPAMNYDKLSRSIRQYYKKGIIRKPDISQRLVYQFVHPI
In short, it runs like this:
as §1

For test [8], the target named is T7, ETV7 (Homo sapiens, UniProt Q9Y603 1-341).
T7 sequence: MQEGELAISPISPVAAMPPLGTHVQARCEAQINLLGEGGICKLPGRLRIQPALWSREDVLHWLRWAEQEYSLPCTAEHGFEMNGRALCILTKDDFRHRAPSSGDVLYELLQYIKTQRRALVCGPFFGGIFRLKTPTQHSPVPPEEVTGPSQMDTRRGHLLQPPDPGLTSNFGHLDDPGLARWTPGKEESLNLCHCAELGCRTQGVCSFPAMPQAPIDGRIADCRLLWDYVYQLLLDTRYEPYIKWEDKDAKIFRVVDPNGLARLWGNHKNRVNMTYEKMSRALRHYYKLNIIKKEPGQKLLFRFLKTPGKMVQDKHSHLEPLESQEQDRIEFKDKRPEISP
In short, it runs like this: as §1

In test [9] the target is T8, ETV3 (Homo sapiens, UniProt P41162-2 1-143).
T8 sequence: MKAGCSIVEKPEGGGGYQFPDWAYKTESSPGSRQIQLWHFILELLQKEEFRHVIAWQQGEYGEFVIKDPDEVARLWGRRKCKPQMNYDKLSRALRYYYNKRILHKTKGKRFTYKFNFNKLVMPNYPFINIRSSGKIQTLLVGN
A digest of the protocol:
as §1

The target in test [10] is ETV6 (Homo sapiens, UniProt P41212 1-452). A digest of the protocol:
as §1

ETV1, sequence (P50549 whole entry): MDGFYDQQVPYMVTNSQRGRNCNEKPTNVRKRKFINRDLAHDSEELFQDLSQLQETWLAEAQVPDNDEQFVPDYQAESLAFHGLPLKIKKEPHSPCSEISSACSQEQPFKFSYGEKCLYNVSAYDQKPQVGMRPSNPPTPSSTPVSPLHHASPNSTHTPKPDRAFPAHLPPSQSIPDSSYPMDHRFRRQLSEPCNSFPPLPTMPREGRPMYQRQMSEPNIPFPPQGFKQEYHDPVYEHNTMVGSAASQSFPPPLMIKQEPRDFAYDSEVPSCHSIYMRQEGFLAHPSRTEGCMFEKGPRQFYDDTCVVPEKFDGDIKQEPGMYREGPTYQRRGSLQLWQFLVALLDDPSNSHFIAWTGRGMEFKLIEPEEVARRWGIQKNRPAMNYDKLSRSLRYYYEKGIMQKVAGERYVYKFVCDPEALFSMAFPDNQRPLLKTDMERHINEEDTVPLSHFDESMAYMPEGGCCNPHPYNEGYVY
ETV6, sequence (P41212 whole entry): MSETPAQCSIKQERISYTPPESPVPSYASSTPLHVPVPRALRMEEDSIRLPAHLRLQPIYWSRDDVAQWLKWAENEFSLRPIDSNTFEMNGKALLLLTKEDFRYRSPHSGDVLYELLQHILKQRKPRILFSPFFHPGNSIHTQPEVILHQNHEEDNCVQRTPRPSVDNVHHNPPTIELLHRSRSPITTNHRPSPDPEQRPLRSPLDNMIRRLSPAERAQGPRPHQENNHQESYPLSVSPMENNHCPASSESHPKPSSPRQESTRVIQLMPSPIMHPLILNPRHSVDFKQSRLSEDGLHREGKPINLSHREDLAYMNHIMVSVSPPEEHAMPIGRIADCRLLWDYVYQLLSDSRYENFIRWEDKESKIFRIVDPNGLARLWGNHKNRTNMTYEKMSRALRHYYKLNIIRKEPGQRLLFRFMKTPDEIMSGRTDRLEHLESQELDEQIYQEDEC

As to CGTTTA, the binding signal in test [1] was 1.15 fold enrichment (6-mer frequency, TF over GST control); in test [2], 1.09 fold enrichment (6-mer frequency, TF over GST control); in test [3], 1.12 fold enrichment (6-mer frequency, TF over GST control); in test [4], 1.05 fold enrichment (6-mer frequency, TF over GST control); in test [5] it was 1.1 fold enrichment (6-mer frequency, TF over GST control); in test [6] it was 1.16 fold enrichment (6-mer frequency, TF over GST control). Also, the binding signal in [7] was 1.14 fold enrichment (6-mer frequency, TF over GST control); in test [8], 1.12 fold enrichment (6-mer frequency, TF over GST control); in test [9], 1.05 fold enrichment (6-mer frequency, TF over GST control); in test [10], 1.14 fold enrichment (6-mer frequency, TF over GST control).
